Compounds without any hit were thinned out: in the full panel of roughly 83,000, 20% have a hit.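 Values shown are percent growth following 48 h exposure of cells in 96-well plates to a single concentration of compound; below 10 was considered active.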 A number with no mark means an inactive call. The source made the active and inactive calls.

The subject of the assay is SK-OV-3 ovarian. The experiment in a line: NCI-60 one-dose screen, 48 h (100 = growth as untreated, 0 = no growth, -100 = all killed). Particulars: 10 µM. On the procedure: Growth inhibition of the SK-OV-3 human tumor cell line is measured as a screen for anti-cancer activity. Cells are grown in 96 well plates and exposed to the test compound for 48 hours. Compounds are tested at a single concentration, which is 10^-5 M for most compounds. The reported endpoint is percent growth (GI% or GIPRCNT), where numbers from 0 - 100% represent growth inhibition, and numbers from -100% - 0 represent cell death. For example, a value of 40 represents 60% growth inhibition. A value of 0 means no net growth occurred over the course of the experiment. A value of -40 indicates 40% of cells at the beginning of the experiment died by the end of the experiment. A value of -100 means all cells are dead at the end of the experiment.
NCI-60 Human Tumor Cell Lines Screen was performed using the standard one-dose NCI protocol, which is described in more detail at https://dtp.cancer.gov/discovery_development/nci-60/default.htm.
Compounds with GIPRCNT values below 10 were considered active. Activity score was based on GIPRCNT using the following formula: […]
Score is 0 for GIPRCNT values of 100 or above, 50 for GIPRCNT values of 0, and 100 for GIPRCNT values of -100.
In the case of `O=C/C=C/c1ccc([N+](=O)[O-])cc1Cl`, the growth is 104%.

`Nc1ccccc1NC(=O)CCCCCCC(=O)Nc1ccc2c(c1)/C(=C/c1ccc[nH]1)C(=O)N2`: the growth was 38.4%.

For the compound `CCOC(=O)c1c(O)c2cc(-c3ccccc3)nc(OCC)c2c(=O)n1C`, the growth is 107%.

In the case of `COc1ccc(-c2cc(=O)n(-c3nc4ccccc4[nH]3)[nH]2)cc1OC`, the growth is 87.2%.

In the case of `C=CCOc1ccc2c(c1)CC[C@@H]1[C@@H]2CC[C@]2(C)C(=O)/C(=N/O)C[C@@H]12`, the growth was 81.8%.

Consider `CCOC(=O)/C(C#N)=C(/C)C1CC1`, for which the growth was 111%.

For `CC1(C)CC(OCCCC[P+](c2ccccc2)(c2ccccc2)c2ccccc2)CC(C)(C)N1O`, the growth is -13.4% (active).

Consider `C/C(=N\NC(=O)c1sc(=S)n(C)c1N)c1cc2ccccc2o1`, for which the growth is 133%.

On to `CNC(=O)c1cc(Oc2ccc(NC(=O)Nc3ccc(Cl)c(OC(C)C)c3)c(F)c2)ccn1`, for which the growth is 82.8%.

`Cn1c([N+](=O)[O-])cnc1/C=C1\Oc2ccc(Br)cc2C1=O`: the growth is -7.97% (active).

As to `O=C(Nc1cccc(F)c1)Nc1cccc(Cl)c1`, the growth was 114%.

Consider `O=C(NC1CCCC1)c1ccc(N2CCC(NCc3cccc(C(F)(F)F)c3)CC2)cc1`, for which the growth was 98.4%.

For the compound `CC(=O)Oc1c(C)c(C)c2c(c1C)CCC(C)(CC(=O)OCCCCCCCCCCC[P+](c1ccccc1)(c1ccccc1)c1ccccc1)O2` (stereo not given), the growth was -18.4% (active).

As for `O=C(Nc1cccc(-c2nc3ccccc3[nH]2)c1)c1cccc(NC(=O)c2ccco2)c1`, the growth was 102%.

For the compound `Nc1cc(O)cc(O)c1`, the growth is 99.3%.

Turning to `COc1ccc(-c2nnc(SCC(=O)c3ccccc3)o2)cc1`, the growth is 102%.

In the case of `CCOCC[P+](c1ccccc1)(c1ccccc1)c1ccccc1`, the growth is 60.3%.

On to `C=CCN1C(=O)/C(=C\c2ccc3c(c2)CCC3)SC1=S`, for which the growth is 98.6%.

As to `CC(C)c1[nH]nc2c(NCc3ccc(-c4ccccn4)cc3)nc(SCCN)nc12`, the growth is 3.32% (active).

As for `Cc1cc(/C=C2\SC(=Nc3ccccc3)N(C3CCCC3)C2=O)c(C)n1-c1ccc(Cl)cc1`, the growth was -90.5% (active).

For the compound `Cc1nnc2c3nnc(-c4ccc(Cl)cc4)n3c3ccccc3n12`, the growth is 92.5%.

On to `COc1ccc(C(=O)c2sc3nc(-c4cccs4)ccc3c2N)cc1OC`, for which the growth is 70.9%.

Regarding `CCCCCCCCCCSC(=N)N` (tested in a mixture with another compound), the growth was 85.9%.

`CCCCCCOc1ccc(/C=C/C(=O)c2ccc(B(O)O)cc2)cc1`: the growth is 87.3%.

Regarding `COc1ccc(-c2ccc(-c3ccc(C(=N)N)c(F)c3)s2)cc1`, the growth is -93.8% (active).

Take `CCCCCc1cc[n+](CC(=O)c2ccc(Cl)cc2)cc1`: the growth is 99.1%.

With `COc1ccc(-c2nsc3c2NC(=O)CC3c2ccc(Cl)cc2)cc1` (stereo not given), the growth is 86.9%.

For `CC1=CC2OC34COC3CC(OC(=O)C(F)(F)F)C4(C)C2(C)CC1` (stereo not given), the growth is 102%.

As for `COC(=O)[C@]12CC[C@@H](C)[C@H](C)[C@@H]1C1=CC[C@@H]3[C@@]4(C)CC(=O)[C@H](O)[C@@]5(C)COC(=C45)C[C@@]3(C)[C@]1(C)CC2`, the growth is -68.3% (active).

For the compound `CCCCCCCCCCN=C(c1ccc(N(C)C)cc1)c1ccc(N(C)C)cc1`, the growth was 16.6%.

Take `Cc1ccc(-c2cc(C(=O)Nc3ccc(S(=O)(=O)N4CCCCC4)cc3)[nH]n2)c(O)c1`: the growth is 94.1%.

As to `CCC(CCNc1cc(OC)cc2cccnc12)CN1C(=O)c2ccccc2C1=O` (stereo not given), the growth was 95.7%.

Regarding `C/C=C\COc1cc(C)c(Cl)cc1Cl`, the growth is 112%.

With `CC(C)OCc1cc(CN2CCN(c3cccc(Cl)c3)CC2)c(O)c2ncccc12`, the growth was 13.7%.

Turning to `Cc1ccccc1[P+](Cc1ccccc1)(c1ccccc1)c1ccccc1`, the growth was 43.7%.

Take `COc1ccc(-c2nc(-c3nc4ccc(OC)cc4[nH]3)c3ccccn23)cc1`: the growth is 92.3%.

Turning to `CC(=O)OC1Oc2ccccc2-c2oc(=O)c(-c3ccc(F)cc3)cc21` (stereo not given), the growth was 92.6%.

Consider `CNC(=O)c1cc(Oc2ccc(NC(=O)Nc3ccc(Cl)c(OC4CCCCC4)c3)c(F)c2)ccn1`, for which the growth is 72.8%.

In the case of `COc1ccc(C(=O)/C=C/c2cc(-c3ccc(OC)c(OC)c3)n[nH]2)cc1OC`, the growth was 41.2%.

Consider `CCCC(C)c1ccc(OCCCCCCN2CCNCC2)cc1` (stereo not given), for which the growth was 87%.

The values above are taken from PubChem BioAssay (NCI).
